target: AMP-activated protein kinase, AMPK (Homo sapiens) (UniProt P54646+O43741+P54619+Q9UGJ0+Q9Y478+Q13131+Q9UGI9); assay: AMP-dependent Kinase enzyme assay. An in vitro enzyme assay that detects ADP turnover that is directly proportional to AMPK activity. This uses naive AMPK that is activated during the assay with MK-8722; type: functional; set-up: scale not given: direction of the effect not stated beside the values; conditions: 30 µM

First: Cc1noc(C)c1CC(=O)N1CCCC(Cn2ccnc2C)C1 (stereo not given)
Second: Cc1nccn1CC1CCCN(C(=O)Cc2ccsc2)C1 (stereo not given)
The Percent Effect of the first is lower: -4.07% for the first, 0.964% for the second.

Compared with `Cc1cc(C)c2[nH]c(C(=O)NCCN3CCNC3=O)c(C)c2c1`, `Cc1n[nH]c(C)c1CCNC(=O)Nc1ccc2c(c1)COC2` is higher in Percent Effect: 11.1% for the first, 11.6% for the second.

First: CC1(C)Cc2nc(C(C)(C)C)ncc2C(NC(=O)Cc2nnn[nH]2)C1 (stereo not given)
Second: CC(C)(C)c1nc(CC(=O)Nc2cnccc2O)cs1
The Percent Effect of the first is lower: -20.8% for the first, -0.224% for the second.

First: O=C(NC1CCCC1)N1C[C@H]2CN(c3ccncc3)C[C@@]2(C(=O)O)C1
Second: O=C1NCCCCC1NC(=O)N1CCCc2cc(F)ccc21 (stereo not given)
The Percent Effect of the first is higher: 9.08% for the first, 6.88% for the second.

First: COc1ccc(Cl)cc1C(=O)N1C[C@H](C(C)C)[C@@H](N)C1
Second: N[C@H]1CN(C(=O)c2ccc3[nH]c(=O)c(=O)[nH]c3c2)C[C@@H]1c1ccccc1
The Percent Effect of the first is higher: 6.24% for the first, 3.24% for the second.

First: Cc1cc(C)c(C#N)c(NCCn2cnnc2C(C)C)n1
Second: Cc1cc(NC(C)c2n[nH]c(C)n2)n2nc(C)c(C)c2n1 (stereo not given)
The Percent Effect of the first is lower: 2.2% for the first, 20.5% for the second.

Going from `CC(C(=O)NCCc1ccc2c(c1)OCCO2)n1cncn1` (stereo not given) to `CC(CNC(=O)CCn1cncn1)N1CCc2ccccc21` (stereo not given), the Percent Effect rises from -6.97% to 6.66%.

Compared with `Cc1c(NC(=O)N(C)CCn2cnnc2)cccc1OC1CCCC1`, `CC(=O)c1cccc(OC(C)C(=O)Nc2cnn(CCN(C)C)c2)c1` (stereo not given) is higher in Percent Effect: -2.5% for the first, -0.8% for the second.

Compared with `C[C@@H]1CN(S(=O)(=O)N2CCCCCC2)C[C@@]1(O)C1CCC1`, `CC(C)O[C@H]1CN(C(=O)CCN2CCCCO2)C[C@@H]1O` is higher in Percent Effect: -7.79% for the first, -7.14% for the second.

Compared with `CC(C)(C)c1ccc(C(=O)NCCCNC(=O)c2cnccn2)cc1`, `COc1cccc(CC(=O)N2CCc3ncnc(NCCO)c3CC2)c1` is lower in Percent Effect: 8.31% for the first, -1.01% for the second.

Compared with `COC1CCN(c2ccc(F)cc2CN(C)CC(N)=O)CC1`, `Cc1ncsc1CCN(C)C(=O)c1ccc(CN2CCCCC2)cc1` is lower in Percent Effect: 5.84% for the first, 5.27% for the second.

First: Cc1ncoc1C(=O)N1CCOC(Cc2ccccc2)C1 (stereo not given)
Second: O=C(c1cc(-c2ccccc2)nc2onc(C3CC3)c12)N1CC[C@H](O)C1
The Percent Effect of the first is higher: 8.13% for the first, 4.85% for the second.

Compared with `Cn1cncc1C(=O)N1CCCC(c2ccn[nH]2)C1` (stereo not given), `Cc1ccc(N2CCCC(Nc3nn4cc(C)nc4s3)C2)nn1` (stereo not given) is higher in Percent Effect: -5.31% for the first, 8.12% for the second.

First: O=C(NCc1cc(-c2ccccc2)no1)NC1CCCCNC1=O (stereo not given)
Second: O=C(NCCn1ccnc1)C1COCC(=O)N1Cc1ccccc1 (stereo not given)
The Percent Effect of the first is lower: -4.86% for the first, 5.07% for the second.

Going from `Cc1ccc(CN(C(=O)NC2CCS(=O)(=O)C2)C2CC2)o1` (stereo not given) to `CCOC(=O)c1ccc(S(=O)(=O)NCC(CC)N2CCCC2)cc1` (stereo not given), the Percent Effect falls from 1.3% to -6.04%.

Going from `Cc1noc(C)c1C(=O)N(C)C(C)c1ccncc1` (stereo not given) to `CC(c1ncc(-c2ccccc2)o1)N1CCN(C(=O)N(C)C)CC1` (stereo not given), the Percent Effect falls from -0.736% to -7.85%.

First: c1cnc(N2CCCC(Cc3nccs3)C2)nc1 (stereo not given)
Second: CCn1ncnc1C(C)Nc1cc(C2CC2)ncn1 (stereo not given)
The Percent Effect of the first is lower: 0.818% for the first, 3.16% for the second.

First: C=C(C)CN(CC)C(=O)CN1CCCC1C(=O)N(C)C (stereo not given)
Second: CCN(CCOC)C(=O)c1cc(COc2ccc3c(c2)CCCC3)on1
The Percent Effect of the first is higher: 3.77% for the first, 0.118% for the second.

Going from `CCOCCOC(C)C(=O)Nc1nccn1Cc1ccccc1` (stereo not given) to `CCN(C)C[C@@H]1CN(Cc2cnc3c(S(C)(=O)=O)cnn3c2)C[C@@H]1CO`, the Percent Effect falls from -2.1% to -11.4%.

First: CC(C)CNC(=O)c1[nH]nc(C2CC2)c1Br
Second: O=C(Cc1ccc(Cl)s1)Nc1ccc2c(c1)C(=O)NC2=O
The Percent Effect of the first is lower: -2.23% for the first, 68.3% for the second.

From ChEMBL document CHEMBL3988442, “University of Dundee, Small-Polar-MMV Screening Library” (2021)
